Source: ChEMBL document CHEMBL1961873, “Compounds: GSK PKIS; Assays: Nanosyn kinase panel” (2012)

How the values were obtained:
[1] = biological target: Serine/threonine-protein kinase MARK2 (Homo sapiens) (UniProt Q7KZI7); conditions: at 1 µM
[2] = biological target: PAS domain-containing serine/threonine-protein kinase (Homo sapiens) (UniProt Q96RG2); conditions: at 0.1 µM
[3] = biological target: PAS domain-containing serine/threonine-protein kinase (Homo sapiens) (UniProt Q96RG2); conditions: at 1 µM
[4] = biological target: Phosphorylase b kinase gamma catalytic chain, skeletal muscle/heart isoform (Homo sapiens) (UniProt Q16816); conditions: at 0.1 µM
[5] = biological target: Phosphorylase b kinase gamma catalytic chain, skeletal muscle/heart isoform (Homo sapiens) (UniProt Q16816); conditions: at 1 µM
[6] = biological target: T1, Phosphorylase b kinase gamma catalytic chain, liver/testis isoform (Homo sapiens) (UniProt P15735); conditions: at 0.1 µM
T1 sequence (whole entry): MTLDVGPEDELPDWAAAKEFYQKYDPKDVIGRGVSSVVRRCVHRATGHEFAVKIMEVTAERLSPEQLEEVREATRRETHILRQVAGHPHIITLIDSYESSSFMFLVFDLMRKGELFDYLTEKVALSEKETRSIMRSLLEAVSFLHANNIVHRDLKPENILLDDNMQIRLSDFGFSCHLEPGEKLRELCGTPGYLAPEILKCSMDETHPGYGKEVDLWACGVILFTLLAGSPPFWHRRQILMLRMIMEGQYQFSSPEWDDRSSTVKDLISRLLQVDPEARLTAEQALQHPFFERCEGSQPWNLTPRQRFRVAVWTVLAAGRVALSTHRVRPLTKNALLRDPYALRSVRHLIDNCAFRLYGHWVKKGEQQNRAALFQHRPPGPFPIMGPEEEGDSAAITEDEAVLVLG

[7] = biological target: T1, Phosphorylase b kinase gamma catalytic chain, liver/testis isoform (Homo sapiens); conditions: at 1 µM
[8] = biological target: Serine/threonine-protein kinase pim-1 (Homo sapiens) (UniProt P11309); conditions: at 0.1 µM
[9] = biological target: Serine/threonine-protein kinase pim-1 (Homo sapiens) (UniProt P11309); conditions: at 1 µM
[10] = biological target: Serine/threonine-protein kinase pim-2 (Homo sapiens) (UniProt Q9P1W9); conditions: at 0.1 µM
[11] = biological target: Serine/threonine-protein kinase pim-2 (Homo sapiens) (UniProt Q9P1W9); conditions: at 1 µM
[12] = biological target: Serine/threonine-protein kinase pim-3 (Homo sapiens) (UniProt Q86V86); conditions: at 0.1 µM
[13] = biological target: Serine/threonine-protein kinase pim-3 (Homo sapiens) (UniProt Q86V86); conditions: at 1 µM
[14] = biological target: T2, MAP kinase-activated protein kinase 5 (Homo sapiens) (UniProt Q8IW41); conditions: at 0.1 µM
T2 sequence (whole entry): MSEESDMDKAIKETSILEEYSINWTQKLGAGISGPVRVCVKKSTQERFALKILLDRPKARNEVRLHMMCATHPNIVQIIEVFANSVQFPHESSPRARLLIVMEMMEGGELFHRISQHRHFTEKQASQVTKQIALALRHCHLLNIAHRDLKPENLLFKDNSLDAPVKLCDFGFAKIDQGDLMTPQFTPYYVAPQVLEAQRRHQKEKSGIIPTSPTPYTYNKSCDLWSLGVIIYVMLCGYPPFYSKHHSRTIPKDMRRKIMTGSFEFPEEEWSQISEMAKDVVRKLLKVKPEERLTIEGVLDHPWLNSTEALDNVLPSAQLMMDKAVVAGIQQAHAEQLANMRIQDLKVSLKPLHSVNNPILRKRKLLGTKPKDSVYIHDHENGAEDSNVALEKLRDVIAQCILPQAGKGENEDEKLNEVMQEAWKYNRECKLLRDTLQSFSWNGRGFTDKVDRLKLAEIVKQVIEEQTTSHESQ

[15] = biological target: T2, MAP kinase-activated protein kinase 5 (Homo sapiens); conditions: at 1 µM
[16] = biological target: Serine/threonine-protein kinase SIK1 (Homo sapiens) (UniProt P57059); conditions: at 0.1 µM
[17] = biological target: Serine/threonine-protein kinase SIK1 (Homo sapiens) (UniProt P57059); conditions: at 1 µM
[18] = biological target: Serine/threonine-protein kinase SIK2 (Homo sapiens) (UniProt Q9H0K1); conditions: at 0.1 µM
[19] = biological target: Serine/threonine-protein kinase SIK2 (Homo sapiens) (UniProt Q9H0K1); conditions: at 1 µM
[20] = biological target: T3, Serine/threonine-protein kinase TBK1 (Homo sapiens) (UniProt Q9UHD2); conditions: at 0.1 µM;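 note: values are the mean TBK1 inhibition, taken from the GSK PKIS screening data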
T3 sequence (whole entry): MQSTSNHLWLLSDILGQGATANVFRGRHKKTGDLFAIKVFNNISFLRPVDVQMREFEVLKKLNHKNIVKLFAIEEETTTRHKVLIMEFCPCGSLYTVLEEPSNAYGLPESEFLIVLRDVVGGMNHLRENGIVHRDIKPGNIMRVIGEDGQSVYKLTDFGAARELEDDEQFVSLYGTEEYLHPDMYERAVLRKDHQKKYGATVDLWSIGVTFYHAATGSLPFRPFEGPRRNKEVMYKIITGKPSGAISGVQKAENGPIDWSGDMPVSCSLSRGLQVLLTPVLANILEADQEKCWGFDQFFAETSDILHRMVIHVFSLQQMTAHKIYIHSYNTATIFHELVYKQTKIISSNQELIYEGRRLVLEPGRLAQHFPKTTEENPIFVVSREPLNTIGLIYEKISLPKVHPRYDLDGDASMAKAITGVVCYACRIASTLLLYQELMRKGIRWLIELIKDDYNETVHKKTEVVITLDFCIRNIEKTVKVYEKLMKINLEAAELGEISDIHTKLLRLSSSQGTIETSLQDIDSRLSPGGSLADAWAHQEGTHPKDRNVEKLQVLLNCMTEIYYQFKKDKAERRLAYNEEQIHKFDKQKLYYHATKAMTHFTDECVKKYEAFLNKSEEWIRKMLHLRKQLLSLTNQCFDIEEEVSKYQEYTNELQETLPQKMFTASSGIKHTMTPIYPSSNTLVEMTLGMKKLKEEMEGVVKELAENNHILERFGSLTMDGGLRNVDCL

Chain of Serine/threonine-protein kinase SIK1 (Homo sapiens) (P57059 whole entry): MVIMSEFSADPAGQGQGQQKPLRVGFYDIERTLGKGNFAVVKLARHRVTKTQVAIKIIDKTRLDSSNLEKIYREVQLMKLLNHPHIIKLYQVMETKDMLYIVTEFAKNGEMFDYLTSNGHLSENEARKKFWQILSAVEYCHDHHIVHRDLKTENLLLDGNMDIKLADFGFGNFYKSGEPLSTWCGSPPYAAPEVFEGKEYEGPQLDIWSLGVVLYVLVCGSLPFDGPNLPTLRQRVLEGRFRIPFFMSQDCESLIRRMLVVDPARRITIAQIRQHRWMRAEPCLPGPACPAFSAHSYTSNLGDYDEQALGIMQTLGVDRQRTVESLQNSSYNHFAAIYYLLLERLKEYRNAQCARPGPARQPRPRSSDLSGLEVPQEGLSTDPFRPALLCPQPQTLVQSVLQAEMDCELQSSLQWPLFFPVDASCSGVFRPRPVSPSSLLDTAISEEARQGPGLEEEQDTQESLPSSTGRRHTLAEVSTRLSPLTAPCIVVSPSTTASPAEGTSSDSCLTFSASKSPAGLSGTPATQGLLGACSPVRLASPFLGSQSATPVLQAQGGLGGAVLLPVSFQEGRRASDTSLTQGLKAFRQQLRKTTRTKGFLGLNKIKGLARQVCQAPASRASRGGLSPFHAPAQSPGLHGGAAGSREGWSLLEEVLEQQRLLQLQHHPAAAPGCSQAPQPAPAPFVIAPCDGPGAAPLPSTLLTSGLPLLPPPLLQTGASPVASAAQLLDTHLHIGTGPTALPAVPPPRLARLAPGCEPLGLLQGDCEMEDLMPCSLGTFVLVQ
Chain of Serine/threonine-protein kinase MARK2 (Homo sapiens) (Q7KZI7 whole entry, the tested form may be a part): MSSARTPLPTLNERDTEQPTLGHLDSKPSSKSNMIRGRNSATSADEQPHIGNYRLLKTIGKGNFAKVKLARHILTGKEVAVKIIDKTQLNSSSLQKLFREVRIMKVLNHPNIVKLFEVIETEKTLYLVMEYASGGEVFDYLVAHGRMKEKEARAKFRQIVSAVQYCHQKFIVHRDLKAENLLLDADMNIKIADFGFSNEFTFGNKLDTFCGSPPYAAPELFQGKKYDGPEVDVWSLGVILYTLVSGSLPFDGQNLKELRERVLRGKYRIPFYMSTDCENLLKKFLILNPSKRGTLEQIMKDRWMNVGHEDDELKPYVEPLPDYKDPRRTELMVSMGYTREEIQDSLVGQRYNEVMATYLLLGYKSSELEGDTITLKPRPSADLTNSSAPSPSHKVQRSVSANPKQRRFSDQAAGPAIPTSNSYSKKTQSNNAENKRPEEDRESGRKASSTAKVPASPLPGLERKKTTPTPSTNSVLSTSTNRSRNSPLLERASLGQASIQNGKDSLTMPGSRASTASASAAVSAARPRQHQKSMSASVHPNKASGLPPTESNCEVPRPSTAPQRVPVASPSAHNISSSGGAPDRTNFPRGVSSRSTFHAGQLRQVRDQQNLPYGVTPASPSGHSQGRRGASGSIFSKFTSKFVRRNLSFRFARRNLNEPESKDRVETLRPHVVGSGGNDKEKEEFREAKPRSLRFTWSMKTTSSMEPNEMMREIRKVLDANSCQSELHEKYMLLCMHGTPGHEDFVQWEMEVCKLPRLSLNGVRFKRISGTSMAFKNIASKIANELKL
Chain of Serine/threonine-protein kinase pim-1 (Homo sapiens) (P11309 whole entry, looked up): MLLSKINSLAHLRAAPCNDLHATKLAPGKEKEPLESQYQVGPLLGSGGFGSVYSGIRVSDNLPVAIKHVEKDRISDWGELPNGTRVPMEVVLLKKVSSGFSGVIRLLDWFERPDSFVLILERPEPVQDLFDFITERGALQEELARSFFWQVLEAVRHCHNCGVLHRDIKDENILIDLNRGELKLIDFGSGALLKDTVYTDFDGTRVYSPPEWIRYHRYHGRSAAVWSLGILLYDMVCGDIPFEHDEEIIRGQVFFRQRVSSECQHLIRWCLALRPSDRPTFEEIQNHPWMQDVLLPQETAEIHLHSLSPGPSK
Chain of PAS domain-containing serine/threonine-protein kinase (Homo sapiens) (Q96RG2 whole entry, the tested form may be a part, canonical isoform): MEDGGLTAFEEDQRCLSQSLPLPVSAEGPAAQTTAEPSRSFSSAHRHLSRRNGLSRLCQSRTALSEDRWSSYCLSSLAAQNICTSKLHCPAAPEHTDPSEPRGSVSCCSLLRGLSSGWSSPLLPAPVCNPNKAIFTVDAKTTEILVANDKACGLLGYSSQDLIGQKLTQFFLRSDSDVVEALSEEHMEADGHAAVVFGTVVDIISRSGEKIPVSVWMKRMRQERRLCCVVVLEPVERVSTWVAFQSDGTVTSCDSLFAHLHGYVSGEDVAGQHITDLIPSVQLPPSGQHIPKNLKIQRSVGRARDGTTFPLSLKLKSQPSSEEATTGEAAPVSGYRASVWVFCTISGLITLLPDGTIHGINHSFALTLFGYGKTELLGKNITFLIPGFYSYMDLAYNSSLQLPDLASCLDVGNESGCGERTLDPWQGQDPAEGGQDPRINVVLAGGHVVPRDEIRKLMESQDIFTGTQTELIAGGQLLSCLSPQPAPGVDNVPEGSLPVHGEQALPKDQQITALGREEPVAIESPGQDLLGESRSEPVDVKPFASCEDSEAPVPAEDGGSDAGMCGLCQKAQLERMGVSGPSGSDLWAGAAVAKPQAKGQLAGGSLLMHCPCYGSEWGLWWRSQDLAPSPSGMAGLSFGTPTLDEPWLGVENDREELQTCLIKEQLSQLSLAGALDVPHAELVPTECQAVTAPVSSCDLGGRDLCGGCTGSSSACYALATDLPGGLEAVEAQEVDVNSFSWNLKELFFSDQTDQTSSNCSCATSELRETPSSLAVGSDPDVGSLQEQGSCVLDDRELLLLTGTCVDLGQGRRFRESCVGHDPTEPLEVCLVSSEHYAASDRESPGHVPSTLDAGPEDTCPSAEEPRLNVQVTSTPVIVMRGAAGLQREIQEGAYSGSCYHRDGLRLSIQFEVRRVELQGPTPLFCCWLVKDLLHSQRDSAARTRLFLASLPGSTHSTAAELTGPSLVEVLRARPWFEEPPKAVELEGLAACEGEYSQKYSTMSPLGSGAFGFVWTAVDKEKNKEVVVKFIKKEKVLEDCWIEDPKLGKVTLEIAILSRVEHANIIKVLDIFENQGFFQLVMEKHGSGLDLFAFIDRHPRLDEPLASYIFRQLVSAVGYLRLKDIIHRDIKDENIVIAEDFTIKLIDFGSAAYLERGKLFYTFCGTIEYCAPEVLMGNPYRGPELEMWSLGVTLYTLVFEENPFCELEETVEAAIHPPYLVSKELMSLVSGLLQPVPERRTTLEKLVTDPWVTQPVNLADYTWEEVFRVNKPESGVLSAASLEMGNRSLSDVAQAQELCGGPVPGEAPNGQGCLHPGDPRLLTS
Chain of Serine/threonine-protein kinase pim-2 (Homo sapiens) (Q9P1W9 whole entry, looked up): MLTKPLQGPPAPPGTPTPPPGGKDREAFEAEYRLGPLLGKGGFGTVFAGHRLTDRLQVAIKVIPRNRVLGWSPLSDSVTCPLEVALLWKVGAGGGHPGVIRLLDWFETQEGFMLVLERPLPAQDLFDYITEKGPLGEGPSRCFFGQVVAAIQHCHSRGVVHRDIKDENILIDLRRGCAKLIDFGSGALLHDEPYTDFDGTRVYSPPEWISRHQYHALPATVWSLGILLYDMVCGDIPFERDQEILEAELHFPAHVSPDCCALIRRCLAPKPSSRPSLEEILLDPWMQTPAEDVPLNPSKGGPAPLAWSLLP
Chain of Serine/threonine-protein kinase SIK2 (Homo sapiens) (Q9H0K1 whole entry, looked up): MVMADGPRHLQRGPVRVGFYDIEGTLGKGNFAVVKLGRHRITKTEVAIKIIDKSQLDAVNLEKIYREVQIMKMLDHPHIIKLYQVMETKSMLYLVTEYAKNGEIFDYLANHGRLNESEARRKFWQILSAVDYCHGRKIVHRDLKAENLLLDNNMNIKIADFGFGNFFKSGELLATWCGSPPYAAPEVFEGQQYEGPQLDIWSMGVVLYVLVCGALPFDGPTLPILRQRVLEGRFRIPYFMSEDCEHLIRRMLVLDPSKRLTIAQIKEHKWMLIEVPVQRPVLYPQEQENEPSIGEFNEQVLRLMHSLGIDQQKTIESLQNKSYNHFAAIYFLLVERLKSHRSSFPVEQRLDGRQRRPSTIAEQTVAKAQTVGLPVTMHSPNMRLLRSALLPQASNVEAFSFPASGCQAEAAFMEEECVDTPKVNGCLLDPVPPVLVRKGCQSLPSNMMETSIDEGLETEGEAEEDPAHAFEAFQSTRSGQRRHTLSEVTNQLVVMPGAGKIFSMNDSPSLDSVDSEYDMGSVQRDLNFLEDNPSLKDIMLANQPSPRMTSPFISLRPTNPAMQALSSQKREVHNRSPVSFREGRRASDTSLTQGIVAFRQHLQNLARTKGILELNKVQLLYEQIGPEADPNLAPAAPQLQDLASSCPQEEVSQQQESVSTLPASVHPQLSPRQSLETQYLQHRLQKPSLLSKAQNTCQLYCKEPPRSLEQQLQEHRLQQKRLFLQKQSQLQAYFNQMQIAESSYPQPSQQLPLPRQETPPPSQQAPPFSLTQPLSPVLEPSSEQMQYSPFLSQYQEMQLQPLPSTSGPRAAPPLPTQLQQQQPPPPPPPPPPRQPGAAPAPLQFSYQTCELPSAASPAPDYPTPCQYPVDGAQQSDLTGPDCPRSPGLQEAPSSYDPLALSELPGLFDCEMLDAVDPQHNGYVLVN

SMILES	inhibition [1] [%]	inhibition [2] [%]	inhibition [3] [%]	inhibition [4] [%]	inhibition [5] [%]	inhibition [6] [%]	inhibition [7] [%]	inhibition [8] [%]	inhibition [9] [%]	inhibition [10] [%]	inhibition [11] [%]	inhibition [12] [%]	inhibition [13] [%]	inhibition [14] [%]	inhibition [15] [%]	inhibition [16] [%]	inhibition [17] [%]	inhibition [18] [%]	inhibition [19] [%]	inhibition [20] [%]
Cc1cc(O)cc(C)c1/C=C/c1cncc(-c2nn[nH]n2)c1	3.29	-0.17	-1.14	6.07	4.92	4.78	2.82	0.66	1.59	-3.3	-2.91	-1.97	-0.67	1.58	1.02	56.2	94.7	6.01	53.7	1.57
Cc1ccc(NC(=O)c2ccnc(N3CCCC3)c2)cc1-c1ccc(C(=O)NCC2CC2)cc1	6.34	-0.05	-1.71	6.43	11	5.9	5.73	0.89	1.92	-2.62	-1.68	-0.52	1.15	1.02	1.69	1.07	8.28	0.28	8.6	6.98
Cn1cc(C=C2C(=O)Nc3cccnc32)c2ccccc21	5.73	-0.07	-2.27	4.46	20.8	2.23	2.8	1.3	10.4	0.38	3.47	0.47	11.5	0.25	1.48	-0.28	9.48	2.86	4.37	2.42
CC1=C(C(=O)Nc2ccc3[nH]ncc3c2)C(c2ccc(Cl)c(Cl)c2)CC(=O)N1 (stereo not drawn)	3.36	-0.49	-1.74	1.04	2.45	2.86	-0.26	-0.12	0.22	0.05	-1.37	-0.64	-1.31	0.08	-1.02	6.5	2.84	-0.93	2.87	-0.19
CN(C)c1cc2c(Nc3ccc4nc(Cc5ccccc5)[nH]c4c3)ncnc2cn1	1.13	0.02	-2.17	7.34	13.4	5.65	5.19	1.36	3.18	-0.82	0.97		2.51	1.83	2.12	5.71	10.2	8.08	7.99	2.69
COc1ccc2cc(-c3c(-c4ccncc4)nc(-c4ccc([S+](C)[O-])cc4)n3C)ccc2c1 (stereo not drawn)	2.02	0.01	-1.68	2.27		4.08	1.1	-0.22	0.54	-0.02	0.99	-1.77	-3.85	0.94	-0.4	2.62	1.89	0.52	5.27	-2.09
Cc1ccc(C(=O)NC2CCCCC2)cc1-c1ccc(C(=O)NCC2CC2)cc1	0.99	1.33	-0.83	0.53	-0.89	3.98	1.55	-0.39	0.56	1.02	1.66	22.2	-1	0.69	-0.72	3.08	8.02	2.73	1.96	1.75
